# Screening data: PubChem BioAssay, National Center for Advancing Translational Sciences (NCATS)
# Vaccinia Venus: qHTS for Stage-Specific Inhibitors of Vaccinia Orthopoxvirus: Venus Reporter Primary qHTS; Vaccinia virus Venus reporter expression, fluorescence; Potency, µM (doses to about 36.5 µM), for inactives: top-dose activity change, negative = inhibition, hits mostly inhibitors; hit rate 0.46% among 330,000; calls by dose curve; tested in A549 cells; note: potency is the fitted concentration of half-maximal effect; nearly all actives have a fitted effect of over 30% in size
# VACV mCherry inh: qHTS for Stage-Specific Inhibitors of Vaccinia Orthopoxvirus: mCherry Reporter Primary qHTS; Vaccinia virus mCherry reporter infection, fluorescence; Potency, µM (top dose mostly 36.5 µM), for the others: at the top dose activity change, negative = inhibition, usual class: inhibitors; hit rate 0.63% among 310,000; AID 720579, 2013; calls by dose curve; tested in A549 cells; note: potency is the fitted concentration of half-maximal effect; nearly all actives have a fitted effect of over 35% in size
# Tb PYK inh: qHTS of Trypanosoma Brucei Inhibitors | pyruvate kinase (Trypanosoma brucei), Q57TT1 | hit rate 0.12% among 410,000 | Potency, µM (highest dose often 76.8 µM), inactives show at the highest dose activity, negative = inhibition, usual class: inhibitors | TbPYK enzyme, Kinase-Glo Plus ATP luminescence, 45 min; note: potency is the fitted concentration of half-maximal effect; nearly all actives have a fitted effect of over 50% in size
#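 Screened from lowest to highest concentration, compounds were pinned into TbPYK/substrate mixtures, and ADP (130 uM final) was added. Plates sat at room temperature for 45 min prior to Kinase-Glo Plus detection by luminescence.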
# LmPK inh: qHTS Assay for Inhibitors of Leishmania Mexicana Pyruvate Kinase (LmPK); Potency, µM (titrated, usually from 57.5 µM), inactives show at the highest dose activity change, negative = inhibition, actives largely listed as inhibitors; hit rate 0.37% among 290,000; purified LmPK, Kinase-Glo ATP luminescence, 1 h; note: potency is the fitted concentration of half-maximal effect
# Target sequence (Q27686 whole entry, looked up): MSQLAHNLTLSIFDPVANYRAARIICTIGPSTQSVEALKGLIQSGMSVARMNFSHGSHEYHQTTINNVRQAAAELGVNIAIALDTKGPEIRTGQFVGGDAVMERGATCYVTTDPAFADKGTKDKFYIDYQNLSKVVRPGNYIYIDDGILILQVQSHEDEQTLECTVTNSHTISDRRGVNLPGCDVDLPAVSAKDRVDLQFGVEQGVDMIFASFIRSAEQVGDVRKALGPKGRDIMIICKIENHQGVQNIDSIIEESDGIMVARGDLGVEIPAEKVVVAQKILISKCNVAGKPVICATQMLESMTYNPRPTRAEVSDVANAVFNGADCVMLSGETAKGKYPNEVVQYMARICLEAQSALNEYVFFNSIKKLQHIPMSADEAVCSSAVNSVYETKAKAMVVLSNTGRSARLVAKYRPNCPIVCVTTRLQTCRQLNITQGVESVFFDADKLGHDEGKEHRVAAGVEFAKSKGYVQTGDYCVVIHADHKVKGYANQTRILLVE
#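 0.1 nM LmPK, 0.5 mM PEP, 0.1 mM ADP; 50 mM imidazole pH 7.2, 7 mM MgCl2, 50 mM KCl; 1 h RT. Kinase-Glo luminescence readout, normalized to no-enzyme (full inhibition) and uninhibited wells.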
# HCMV antiviral: qHTS Assay for inhibitors of the human cytomegalovirus (HCMV); HFF cells, HCMV-luciferase reporter, 72 h; hits give low values; activity change, negative = inhibition, % at 57.5 µM; hit rate 4.5% among 410,000; in the data active = activity change below about -60%; inconclusive = no clear call, values can overlap the other calls; inactive = above about -39%
#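 HFF cells seeded 16 h at 37C, treated with compounds, infected with luciferase-reporter HCMV at MOI 1 PFU/cell; luciferase read at 72 h post infection, normalized to buffer-only and Salinomycin controls.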
# Starred values were filed as active, the others as inactive; i = inactive; u = inconclusive; x = no result shown; + = active, no number; ! = repeats disagree; [ ] = remark or other dose. A selection: hits, their analogues and other compounds. The true share with any hit is near 5%. Unless noted, calls come from the whole dose curve; as a rule, active = well fitted curve in the direction sought with a large enough effect; inconclusive = small, poorly fitted or top-dose-only effect, or another doubt; inactive = no such curve, though single readings can be large; an effect the other way counts as inactive or inconclusive. % is set by controls: 0 for no effect and ±100 for the full control effect.
SMILES,Vaccinia Venus,VACV mCherry inh,Tb PYK inh,LmPK inh,HCMV antiviral
CN(N=O)c1ccc(/C=C/c2ccccc2)cc1,-9.0%,-10.3%,x,x,x
COc1ccc(/C=N/NC(=O)c2cc(-c3ccccc3)nc3ccccc23)cc1O,0.6%,-21.0%,-2.6%,-2.8%,-14.9
CCN1C(=O)c2ccccc2Sc2ccc(NC(=O)Nc3ccc(C(C)=O)cc3)cc21,-27.1%,-20.7%,-6.6%,x,-26.3
Cc1ccc2c(c1)C(c1ccc(F)cc1)N(C(=O)C(C)C)CC(=O)N2 (stereo not given),-11.9%,-25.4%,2.5%,x,-104.5*
Cc1cc(Cl)ccc1NC(=S)NCC(C)C,-12.5%,i,-6.0%,-1.6%,-73.4*
Cc1csc(-c2cc(C(=O)NCc3ccc(F)cc3)n[nH]2)c1,2.9%,-6.9%,-0.7%,x,-64.1*
COc1ccccc1N1CCN(CCn2c(=O)[nH]c3c([nH]c4ccccc43)c2=O)CC1,-18.0%,-17.0%,x,x,x
O=C(c1ccccc1-n1cccc1)N1N=C(C(F)F)CC1(O)C(F)F (stereo not given),-9.6%,i,-5.3%,-1.9%,-34.1
COc1ccc(C2(c3ccc(OC)cc3)NC(=O)N(CC(=O)NCC(F)(F)F)C2=O)cc1,-0.8%,10.2%,2.6%,2.8%,-5.4
Cn1cc(C(=O)c2ccc(Cl)cc2)cc1-c1nc2ccccc2n1C,u,x,7.3%,2.1%,-69.1*
CC(=O)C1C(N2CC2)CC2C3CC=C4CC(O)CCC4(C)C3CCC21C (stereo not given),u,-18.2%,-0.2%,x,-75.7*
COc1ccccc1CNc1nc(NCC2CC2)nc2ccsc12,-20.5%,-14.8%,2.0%,x,-70.2*
CN(C)/C=C/C(=O)c1cc(F)cc(C(F)(F)F)c1,3.6%,i,-4.4%,4.1%,-3.2
COc1ccc2[nH]c(C(=O)O)c(CCN3C(=O)c4cccc([N+](=O)[O-])c4C3=O)c2c1,x,x,2.1%,4.1%,0.0
Cn1cccc1C(=O)OCc1csc(-c2ccccc2)n1,1.9%,0.3%,-7.0%,14.1µM*,261.0
CCCOC(=O)c1ccc(N)cc1,x,x,2.4%,x,x
CN(C(=O)c1cccc(NC(=O)Cc2ccc(NC(=O)C3CCCN(C(=O)CCc4ccccc4)C3)cc2)c1)C1CC1 (stereo not given),-6.7%,u,-3.0%,x,9.9
CS(=O)(=O)N(C(=O)NC(=O)NC12CC3CC(CC(C3)C1)C2)C1CCCCC1,-17.7%,i,-2.1%,2.4%,-63.9*
O=C(Nc1cc(Cl)cc(Cl)c1)c1ccc(F)c(S(=O)(=O)NC2CCCC2)c1,-27.0%,-23.4%,-5.3%,x,-6.0
Cc1ccc(Sc2ncnc3onc(C)c23)c(C)c1,-2.5%,u,5.1%,-5.1%,15.3
CCCN(CCC)C(=O)CCSCCC(=O)N(CCC)CCC,-7.1%,-14.4%,3.1%,0.6%,-102.4*
COC(=O)C1=CN(c2ccc(OC)cc2)C=C(C(=O)OC)C1c1ccc(C)c([N+](=O)[O-])c1,-19.3%,-2.2%,-5.9%,3.2%,-78.0*
CCOC(=O)c1ccc(NS(=O)(=O)c2ccc3c(c2)n(C)c(=O)n3C)cc1,-20.5%,-16.7%,-4.6%,4.5%,-67.2*!
Cc1cc(C(=O)CSc2ccc(F)cc2)cc(C)c1OC(=S)N(C)C,0.2%,x,-2.7%,-8.3%,-92.2*
COc1ccc(NC(=O)c2c(NCc3sccc3C)sc3c2CCCCC3)c(OC)c1,6.4%,-9.4%,u,x,-7.4
SMILES,Vaccinia Venus,VACV mCherry inh,Tb PYK inh,LmPK inh,HCMV antiviral
CCN1C(=O)/C(=C/c2nc3ccccc3c(=O)n2-c2ccc(C)cc2)c2ccccc21,-12.8%,i,-3.1%,-6.9%,-78.4*
Cc1nc(Sc2ccccc2)c(C#N)c(C)c1[N+](=O)[O-],-15.6%,u,2.1%,7.5%,-103.1*
O=C(Cc1c(F)cccc1Cl)N/N=C/c1cccs1,-23.1%,-1.5%,-0.5%,-3.0%,-74.8*
CCOc1ccc(S(=O)(=O)N2CCN(Cc3ccc4c(c3)OCO4)CC2)cc1Cl,-3.7%,-24.0%,2.6%,-0.4%,11.3
COc1ccc(S(=O)(=O)NCC(c2cccnc2)N2CCN(c3ccccc3)CC2)cc1C (stereo not given),10µM*,-17.2%[1.46 µM],1.8%,9.0%,15.8
CSc1ccc(CCNC(=O)CN2C(=O)c3cccnc3Oc3ccc(C)cc32)cc1,-14.3%,-7.5%,-6.2%,-4.7%,+!
O=C(CNc1cccc2ccccc12)N/N=C/c1cccc(Oc2ccccc2)c1,x,x,1.7%,0.0%,-60.7*
O=[N+]([O-])c1cc(C(F)(F)F)cc([N+](=O)[O-])c1N1CCN(S(=O)(=O)c2ccccc2)CC1,-7.8%,-10.3%,-4.9%,2.6%,-16.5
COc1ccc(OC)c(N/C(=N\c2nc(C)cc(C)n2)NC(=O)c2ccco2)c1,x,x,x,8.0%,x
COc1ccc(/C=N/n2c(-c3n[nH]c4c3CCC4)n[nH]c2=S)cc1,-24.7%,-11.7%,u,-18.9%,-19.1
CCOC(=O)N1CCN(C(=O)c2ccc3c(c2)NC(=O)/C(=C\c2ccc(OC)c(OC)c2)S3)CC1,x,x,-0.5%,1.5%,u
CC(CNC(=O)c1ccc(CSc2nc3ccncc3n2Cc2cccc(F)c2)cc1)c1ccccc1 (stereo not given),-23.4%,-29.7%,3.1%,x,-70.2*
CCN(CC)CC(=O)Nc1cccc(S(=O)(=O)N2CCCC2)c1,-12.6%,-2.0%,0.2%,1.2%,-91.2*
COc1ccc(NC(=O)CNC(=O)Cc2cccc3ccccc23)cc1,x,x,0.4%,x,15.5
CCCCS(=O)(=O)C(=C1Nc2ccccc2N1)S(=O)(=O)CCCC,-7.6%,x,-2.0%,1.6%,32.2
C=C1[C@@H](CCO)N(S(=O)C(C)(C)C)C[C@@H]1C (stereo not given in full),x,x,x,x,-12.8
COC(=O)C1=C(C)NC(=O)/C1=C\c1cc(C)n(-c2c(C)cccc2C)c1C,-5.3%,-6.0%,-9.8%,0.4%,-61.5*
CNC(=O)Nc1ccccc1F,-8.0%,-8.6%,-5.4%,1.2%,9.6
O=S(=O)(c1ccc(NC(=S)N2CCOCC2)cc1)N1CCCCC1,-19.8%,-28.6%,0.4%,x,21.3
Cc1cc(NC2CCCCC2)nc(NCc2ccccc2)n1,x,x,-7.8%,12.1%,-93.0*
O=C(Nc1ccc(Oc2ccccc2)cc1)c1csc([C@@H]2C[C@H](O)[C@@H](CO)O2)n1,-20.0%,8.5%,3.9%,x,-91.5*
Cc1ccc(S(=O)(=O)NCC2COc3ccccc3O2)cc1 (stereo not given),-15.3%,i,-8.6%,9.2%,-25.6
